Screening results as filed in PubChem BioAssay.
Shown are actives, neighbours in structure and some others; about 6.9% of the full set was active somewhere.
Vif-A3G inh: blocks the Vif interaction with human APOBEC3G. Q9HC16. HeLa A3G-eYFP + Vif (tagged APOBEC3G with the HIV-1 protein that degrades it), YFP fluorescence, overnight. Potency, µM (highest dose often 46.1 µM), without a hit: top-dose activity, negative = active, hits mostly inhibitors. 410,000 compounds, 0.076% hits; note: potency is the fitted concentration of half-maximal effect; % is set by controls: 0 for no effect and ±100 for the full control effect; nearly all actives have a fitted effect of over 60% in size
Target sequence (Q9HC16 whole entry, looked up): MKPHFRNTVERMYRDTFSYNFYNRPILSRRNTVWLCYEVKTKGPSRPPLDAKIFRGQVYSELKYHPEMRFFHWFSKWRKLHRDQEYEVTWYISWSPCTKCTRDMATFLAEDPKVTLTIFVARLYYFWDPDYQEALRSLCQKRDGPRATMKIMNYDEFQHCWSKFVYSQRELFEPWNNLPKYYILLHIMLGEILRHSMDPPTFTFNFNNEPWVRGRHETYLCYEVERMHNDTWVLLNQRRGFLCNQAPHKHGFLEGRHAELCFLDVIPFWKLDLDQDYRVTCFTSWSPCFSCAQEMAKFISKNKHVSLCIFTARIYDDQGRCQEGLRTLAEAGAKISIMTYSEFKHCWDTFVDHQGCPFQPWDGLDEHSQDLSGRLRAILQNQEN
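Read-out is eYFP fluorescence (Ex 488/Em 500-530) from Vif-expressing HeLa A3G-eYFP cells; more signal means A3G escaped Vif-mediated degradation. Cells plated overnight, compound pinned in, incubated overnight at 37 deg C.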
SW480 rereplic: inducers of DNA re-replication in SW480 colon cancer cells | SW480 DNA re-replication, Hoechst DNA content imaging, 48 h | 340,000 compounds, 1.8% hits | Potency, µM (titrated, usually from 46.1 µM), for inactives: at the highest dose re-replication activation, hits mostly activators; note: potency is the fitted concentration of half-maximal effect; % of control where 0% means no effect; nearly all actives have a fitted effect of over 55% in size
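Per well, 250 cells were exposed to pinned compound for 48 hr. Nuclear DNA was visualised with Hoechst (40 min, 37 C) and total object intensity recorded by fluorescence scanning.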
MCF10A rerep: inducers of DNA re-replication in MCF 10A breast cells. 350,000 compounds, 2.9% hits. MCF 10A DNA re-replication, Hoechst nuclear intensity, 48 h. AID 624296. Potency, µM (titrated, usually from 46.1 µM), inactives show at the top dose activity, positive = re-replication, usual class: activators; note: potency is the fitted concentration of half-maximal effect; % of control where 0% means no effect; nearly all actives have a fitted effect of over 50% in size
Giardia killer: Giardia lamblia killing; activity change, % at 7.66 µM, hits read low; 340,000 compounds, 0.15% hits; Giardia lamblia trophozoite viability; in the data active = activity change below about -80%; inconclusive = between about -30% and that limit;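 note: parasites exposed to compound for two days anaerobically before the ATP read; % is set by controls: 0 for no effect and ±100 for the full control effect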
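ATP-content bioluminescence gauges trophozoite survival. Cells (100/well) receive compound and incubate anaerobically for 48 hrs at 37 deg C; detection reagent follows for 15-30 min at room temperature.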
IL-1B inflam inh: inflammasome signaling inhibition, IL-1 beta readout | AID 743279 | 360,000 compounds, 4.7% hits | activity change, % at 57.5 µM | THP-1 LPS/ATP IL-1B secretion, AlphaLISA, 16 h; stronger effect = lower value; in the data active = activity change below about -50%; inconclusive = mostly about -30% to -49%; note: % is set by controls: 0 for no effect and ±100 for the full control effect
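THP-1 cells pretreated 1 hr with compounds (up to 57.5 uM final), then stimulated with LPS (250 ng/mL final) plus ATP (1.25 mM final); secreted IL-1B measured by AlphaLISA after 16 hr, decreased signal indicating inhibition.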
Vif-APOBEC3F blk: blocks the Vif interaction with APOBEC3F. HeLa A3F-eYFP + Vif (tagged APOBEC3F with the HIV-1 protein that degrades it), YFP fluorescence increase. Potency, µM (top dose mostly 46.1 µM), without a hit: top-dose activity, negative = active. 390,000 compounds, 0.2% hits. AID 602313; note: potency is the fitted concentration of half-maximal effect; % of control where 0% means no effect; nearly all actives have a fitted effect of over 65% in size
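HeLa cells stably expressing Vif plus C-terminally eYFP-tagged A3F were seeded, incubated overnight at 37 deg C, dosed with compound, incubated overnight again at 37 deg C. Yellow fluorescence (Ex 488/Em 500-530) reported blocked Vif-mediated A3F-eYFP degradation.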
* hit, by the source's call; ? = inconclusive; nt = no result given; [ ] = dose if it differs, or a comment. Unless noted, calls come from the whole dose curve; as a rule, active = well fitted curve in the direction sought with a large enough effect; inconclusive = small, poorly fitted or top-dose-only effect, or another doubt; inactive = no such curve, though single readings can be large; an effect the other way counts as inactive or inconclusive.

SMILES	Vif-A3G inh	SW480 rereplic	MCF10A rerep	Giardia killer	IL-1B inflam inh	Vif-APOBEC3F blk
Cc1c(C)n(Cc2ccccc2)c2ccc(C(=O)NCCc3ccccc3Cl)cc12	-0.1%	nt	nt	nt	nt	-0.9%
CCN(CC)CCCCN1c2ccccc2Sc2ccccc21	0.7%	18.4µM*	25.9µM*	14.6	-70.2*	-5.2%
Cc1cccc2cc(CN(Cc3ccccc3)C(=O)c3cccc(F)c3)c(Cl)nc12	4.3%	3.66µM*	?	9.0	-7.9	1.0%
CC(C)(C)OC(=O)NC(Cc1ccccc1)C(O)c1ccco1 (stereo not given)	2.4%	nt	nt	4.1	nt	nt
Cc1cc(C)c2c(N)c(C(=O)Nc3ccccc3F)sc2n1	0.3%	5.2%	29.1µM*	-0.6	?	0.2%
COc1cccc(CNC(=O)CN(c2ccc(C)cc2)S(=O)(=O)N(C)C)c1OC	0.0%	nt	nt	nt	nt	-0.2%
CCCCn1nc(C(=O)Nc2ccc3c(c2)OCO3)c2ccccc2c1=O	-2.8%	5.3%	18.8%	-0.5	-58.3*	0.1%
N=c1c(C(=O)NCC2CCCO2)cc2c(=O)n3ccccc3nc2n1Cc1ccco1 (stereo not given)	-1.0%	20.6µM*	?	22.3	28.2	-16.4%
Cc1ccc(-c2c(C#N)c(N)nc3c2CCCCCC3)o1	-0.3%	7.4%	-0.7%	5.4	4.4	-10.7%
CCN(CC)Cc1c(NC(=O)c2ccc(OC)cc2)sc2c1CCCC2	?	nt	nt	nt	nt	-16.9%
O=Nc1c(-c2c(O)[nH]c3cc(Br)ccc23)[nH]c2ccccc12	6.0%	?	-7.7%	-4.4	-105.6*	-3.5%
COc1ccc2c(c1)sc1ncc(C(=O)NCc3ccc(Cl)cc3)c(=O)n12	-5.6%	nt	nt	nt	nt	1.5%
Cc1ccc(S(=O)(=O)Nc2cccc3cccnc23)cc1	?	?	?	-10.7	-97.5*	?
CN(Cc1ccc(F)cc1)C(=O)c1cccc(S(=O)(=O)N2CCN(c3ccccc3)CC2)c1	1.5%	14.2%	7.4%	-28.1	-27.1	6.4%
CC(C)C1NC(C(=O)O)Cc2c1[nH]c1ccccc21 (stereo not given)	6.2%	-19.3%[1.84 µM]	-22.7%	7.5	24.5	1.4%
Fc1ccc(F)c(NC(=S)NCCc2ccccc2)c1	2.6%	-4.3%	14.7%	-19.3	-65.7*	1.7%
CCC(Sc1nc2ncccc2o1)C(=O)Nc1ccc(OC)c(OC)c1 (stereo not given)	1.0%	nt	nt	nt	nt	1.5%
COc1ccc(CNCCC(c2ccc(OC(C)C)cc2)c2ccccc2OC)cc1OC (stereo not given)	0.5%	?	23.0%	-4.8	nt	10.8%
CCOC(=O)c1[nH]c2c(c1Cc1ccccc1)C(=O)CC(c1ccc(OC)cc1)C2 (stereo not given)	2.0%	nt	nt	nt	nt	-0.4%
O=Nc1c(O)[nH]c2c(F)cccc12	0.3%	-72.4%	15.2%	0.4	3.7	-6.4%
Oc1ccc(C[C@H]2CNC(=S)N2CC2CCCN2C[C@H](Cc2ccccc2)N2C[C@H](Cc3ccc(O)cc3)N(CC3CCCCCC3)C2=S)cc1 (stereo not given in full)	-10.2%	-3.7%	-22.6%	-5.2	?	-12.4%
CC(C)S(=O)(=O)N1CCN(c2nc(-c3cccs3)nc3ccccc23)CC1	nt	nt	nt	-6.6	nt	nt
COc1ccccc1NC(=O)CC(c1ccc(OC(C)C)cc1)c1ccccc1OC (stereo not given)	5.0%	?	?	-9.5	10.4	2.8%
CC1=C(C(=O)OCc2ccccc2)C(c2ccccc2Br)NC(=O)N1 (stereo not given)	-7.5%	-4.2%	?	14.3	-72.4*	-1.5%
CCOc1ccccc1C1CC(=O)Nc2cc3c(cc21)OCCO3 (stereo not given)	?	2.91µM*	7.31µM*	27.0	7.2	-1.5%
SMILES	Vif-A3G inh	SW480 rereplic	MCF10A rerep	Giardia killer	IL-1B inflam inh	Vif-APOBEC3F blk
CN1CCN(c2nc(-c3ccc(Br)cc3)nnc2-c2ccccc2)CC1	-5.5%	-0.5%	?	-5.0	-57.9*	-0.6%
Cc1sc2c(c1C)c(=O)n(-c1ccc(Cl)cc1)c(=O)n2CC(=O)c1ccccc1	0.1%	nt	nt	nt	nt	-0.1%
O=C(Nc1ccc(Nc2ccccc2)cc1)c1cc([N+](=O)[O-])ccc1Cl	-21.4%	-4.3%	4.1%	-11.4	-67.5*	5.0%
COc1ccccc1C1=CC(=O)C[C@H](c2ccc(Cl)cc2)C1	0.2%	?	21.8%	2.6	-54.0*	-1.0%
O=S(=O)(Nn1cnnc1)c1ccc(F)cc1	-1.0%	27.4%	2.31µM*	-4.2	-8.8	-22.6%
CCOC(=O)c1c(NC(C)=O)sc2c1CCN(Cc1ccccc1)C2	-0.1%	4.3%	21.3%	-7.0	0.0	8.6%
COc1ccc(N(C)S(=O)(=O)c2ccc3c(c2)n(C)c(=O)c(=O)n3C)cc1	0.8%	nt	nt	nt	nt	-1.1%
COc1ccc(NC(=O)N2c3ccccc3C(C)=CC2(C)C)cc1	0.2%	-0.5%	9.0%	3.3	24.9	10.3%
O=C(Nc1ccc2c(c1)CCCN2C(=O)c1ccco1)c1cc([N+](=O)[O-])ccc1Cl	-0.6%	?	?	-9.5	-86.9*	2.7%
O=[N+]([O-])c1ccc2nc(NN=Cc3ccc(O)cc3)sc2c1	0.2%	20.6µM*	9.2µM*	6.5	-95.5*	1.6%
Cc1ccsc1CCN1C(=O)N(c2ccccc2)C(=O)C1CC(=O)Nc1ccc(Cl)cc1 (stereo not given)	-3.7%	nt	nt	nt	nt	-1.3%
COC(=O)c1ccccc1NC(=O)NCCc1c(C)nn(C)c1C	-6.3%	nt	nt	nt	nt	-0.6%
Cc1cc(/C=C2\Sc3ccccc3N2C)cc(C)[n+]1CC1CCCO1 (stereo not given)	?	9.2µM*	?	-10.3	-101.5*	?
CCN(CC)CCCNC(=S)N1CCN(c2nc(-c3ccc(F)cc3)cs2)CC1	-4.1%	?	?	-24.5	-57.8*	-6.3%
C[C@H]1c2cccc(O)c2C(O)=C2C(=O)C3(O)C(O)=C(C(N)=O)C(=O)[C@@H](N(C)C)[C@@H]3[C@@H](O)[C@@H]21 (stereo not given in full)	0.2%	?	9.5%	-24.7	-3.8	3.1%
O=C(Nc1ccc(Cl)cc1Cl)[C@@H]1CC=C[C@@H]2CCN(C3CCCCC3)C(=O)[C@@H]21	-2.9%	nt	nt	nt	nt	nt
CC1CCc2nc(/C(C#N)=C/c3cccnc3)sc2C1 (stereo not given)	-16.7%	?	20.6µM*	-9.9	-22.2	?
CN=C1S/C(=C\c2cc(C)n(-c3ccccc3F)c2C)C(=O)N1C	-0.2%	3.8%	20.6µM*	-19.5	-21.8	-7.0%
Cc1c2ccncc2cc2c1[nH]c1ccccc12	?	23.1µM*	16.4µM*	17.0	-96.5*	-2.9%
Cc1c(F)cccc1NC(=O)CCCCCC1NC(=O)NC1C (stereo not given)	2.0%	-2.8%	-4.3%	9.3	-96.9*	-2.2%
